Data: PubChem BioAssay
“And” between values parts separate entries of the source, which are not always exact repeats. Identical values can stand only once. The source made the active and inactive calls.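 How the source made its calls, unless noted: active means thallium flux through the channel raised or lowered by more than 3 SD from vehicle-only wells, actives on both sides; inactive means the rest.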

Experiments:
[1] = test system: Hepatitis C virus NS3 helicase; test: blockers of NS3h binding to DNA – biochemical, fluorescence polarization, NIH Clinical Collection, primary screen (AID 743270; call rule not given here); conditions: NS3 helicase binding to Cy5-dT15 DNA, stronger effect = higher value, concentration not given here
[2] = molecular target: Single-stranded DNA-binding protein (Escherichia coli (strain K12)) (UniProt P0AGE0); test: SSB-ssDNA binding inhibitors – biochemical, fluorescence polarization, NIH Clinical Collection, counter-screen for HCV NS3 helicase inhibitor project (AID 743271; in the data active means inhibition above about 28%); conditions: E. coli SSB-DNA binding, stronger effect = higher value, concentration not given here
[3] = compounds distorting NS3 helicase fluorescence signal – biochemical, NIH Clinical Collection, artefact control for HCV NS3 helicase inhibitor project (AID 743272; call rule not given here;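 further: HCV NS3 helicase with a Cy5 labelled single stranded DNA probe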); conditions: fluorescence interference counterscreen, HCV NS3 helicase assay; stronger effect = lower value
[4] = Wnt pathway potentiators raising nuclear beta-catenin – imaging, WNT3A-conditioned medium, mouse C2C12, NPC library, primary screen (AID 1117326; in the data active means nuclear beta-catenin stimulation mostly above about 4.2%, no sharp cut-off; inactive means mostly below about 10%); conditions: stronger effect = higher value
[5] = stimulators of insulin release from INS-1E, primary screen, cell-based, 5 mM glucose, NPC library (AID 1117329;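 active means compound raises insulin release from rat beta cells at 5 mM glucose, no numeric limit stated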); conditions: rat INS-1E insulin secretion, at 10 µM, stronger effect = higher value
[6] = growth inhibition of GSK3B-pretreated HCT116 cells – cell-based, CellTiter-Glo, 0.2 to 20 µM (AID 1117336;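 active means compounds lowering colon cancer cell viability after pretreatment blocking the GSK3B kinase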); conditions: HCT116 viability after GSK3B inhibitor, at 20 µM, stronger effect = higher value
[7] = inhibition of endothelial tube formation, primary screen, imaging, VEGF stimulated, CD31 staining, tube area, NPC library (AID 1117340;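 active means compound that reduces growth-factor-driven endothelial tube area in a mixed cell culture, no cutoff stated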); conditions: VEGF-stimulated ADSC/ECFC co-culture, at 10 µM, stronger effect = higher value
[8] = GLP1 release stimulators, primary, NCI-H716, NPC library (AID 1117341;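 active means compound raises GLP1 secretion from the human gut endocrine cells, with no numeric limit stated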); conditions: NCI-H716 cells, at 10 µM, stronger effect = higher value
[9] = HCT116 colon cancer cell growth inhibition, primary screen, CellTiter-Glo luminescence, NPC library (AID 1117342;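 active means compounds that lower survival of HCT116 colon cancer cells in the luminescence readout, no numeric limit stated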); conditions: at 20 µM (top of the series)
[10] = reduced SW480 viability measured with CellTiter-Glo, NPC library, primary (AID 1117343;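 active means compounds that lower viability of the colon cancer cells in the luminescence readout, with no numeric limit stated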); conditions: CellTiter-Glo luminescence; at 20 µM (top of the series)
[11] = NPC library primary testing for decreased DLD-1 cell viability via CellTiter-Glo (AID 1117346;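 active means compounds that lower survival of DLD-1 colon cancer cells in the luminescence readout, no cutoff given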); conditions: DLD-1 viability, CellTiter-Glo luminescence; at 20 µM (top of the series)
[12] = molecular target: 6-phosphogluconate dehydrogenase, decarboxylating (Homo sapiens) (UniProt P52209); test: inhibition of human phosphogluconate dehydrogenase – biochemical, recombinant enzyme, NADPH absorbance, primary screen (AID 1159550;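 active means at least 20% inhibition of 6-phosphogluconate dehydrogenase activity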); conditions: recombinant 6PGD, NADPH absorbance 341 nm; at 10 µM; stronger effect = higher value
[13] = viability loss with induced miR-34 in A549 – imaging, A549 dox-inducible miR-34, nuclei and caspase counts, primary screen (AID 1347080;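 active means compounds whose cell count with miR-34 switched on is under 0.7 times the count with it off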); conditions: A549 miR-34 inducible, Hoechst nuclei count, 48 h
[14] = MELAS cybrid and Rieske KO viability enhancers – cell-based, MELAS cybrids, Rieske KO mouse fibroblasts, CellTiter-Glo, primary screen (AID 1508586;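 active means mean z-score across replicates of 1.96 or higher in either the MELAS or the Rieske mutant cell line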;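 further: z relative to plate mean and SD of compound and empty wells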); conditions: low glucose
[15] = molecular target: NAD(+) hydrolase SARM1 (Homo sapiens) (UniProt Q6SZW1); test: blocking NAD cleavage by SARM1 SAM-TIR – cell lysate, NAD-Glo luminescence (AID 1508614;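 active means compound whose remaining NAD level is above about 45 nM, limit read from the data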); conditions: SAM-TIR HEK293T lysate NADase, at 1 µM, stronger effect = higher value
[16] = test system: F380Y; test: BK channel mutant inhibitors and activators – cell-based, U2OS BacMam, thallium flux, beta subunits, selectivity assay, profiling panel (AID 1259406); conditions: U2OS BacMam BK variants, at 30 µM;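 further: initial slope of Thallos dye fluorescence rise after thallium is added; log ratio against the mean of 0.3% DMSO vehicle wells on the same plate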
[17] = test system: F380Y/beta2Delta; test: as above; conditions: U2OS BacMam BK variants, at 30 µM
[18] = molecular target: Calcium-activated potassium channel subunit alpha-1 (Homo sapiens) + Leucine-rich repeat-containing protein 26 (Homo sapiens) (UniProt Q12791+Q2I0M4); test: as above; conditions: U2OS BacMam BK variants, F380Y/Slo1WT/gamma1, at 30 µM
[19] = molecular target: Mitogen-activated protein kinase 7 (Homo sapiens) (UniProt Q13164); test: Gal4-ERK5 driven luciferase induction – cell-based, HTS, primary screen (AID 1508626;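 active means luciferase signal above three times the same-plate solvent-only control wells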;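 further: luciferase driven by Gal4-ERK5 fusion binding five Gal4 sites before minimal TATA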); conditions: HeLa Gal4-ERK5 transactivation, 18 h, at 5 µM, stronger effect = higher value
[20] = EMT-state selective cytotoxicity in co-culture – imaging, PC-3E GFP, TEM4-18 mCherry, primary screen (AID 1345086;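 active means compounds killing one labelled cell type while sparing the other, by normalised counts and ratio limits, not self-fluorescent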;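 on all read-outs here: cells exposed to compound for 72 h before imaging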;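 on red/green cell ratio (normalised): normalised mesenchymal count divided by normalised epithelial count so high means epithelial killing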); conditions: PC-3E GFP / TEM4-18 mCherry co-culture, imaging cell counts, at 1 µM; for red/green cell ratio (normalised): actives lie on both sides, counts scaled to control wells, 1 = unselective
[21] = stronger effect = lower value, cell number ratio, induced over uninduced
[22] = measured here: relative caspase fold change +Dox/-Dox
[23] = measured here: total cells with miR-34 induction, stronger effect = lower value
[24] = measured here: total cells without miR-34 induction
[25] = MELAS cybrid survival, CellTiter-Glo 48 h, stronger effect = higher value
[26] = Rieske KO mouse fibroblast survival, CellTiter-Glo 72 h
[27] = measured here: epithelial PC-3E GFP cell survival
[28] = measured here: mesenchymal TEM4-18 mCherry cell survival

6-phosphogluconate dehydrogenase, decarboxylating (Homo sapiens), sequence (P52209 whole entry, looked up): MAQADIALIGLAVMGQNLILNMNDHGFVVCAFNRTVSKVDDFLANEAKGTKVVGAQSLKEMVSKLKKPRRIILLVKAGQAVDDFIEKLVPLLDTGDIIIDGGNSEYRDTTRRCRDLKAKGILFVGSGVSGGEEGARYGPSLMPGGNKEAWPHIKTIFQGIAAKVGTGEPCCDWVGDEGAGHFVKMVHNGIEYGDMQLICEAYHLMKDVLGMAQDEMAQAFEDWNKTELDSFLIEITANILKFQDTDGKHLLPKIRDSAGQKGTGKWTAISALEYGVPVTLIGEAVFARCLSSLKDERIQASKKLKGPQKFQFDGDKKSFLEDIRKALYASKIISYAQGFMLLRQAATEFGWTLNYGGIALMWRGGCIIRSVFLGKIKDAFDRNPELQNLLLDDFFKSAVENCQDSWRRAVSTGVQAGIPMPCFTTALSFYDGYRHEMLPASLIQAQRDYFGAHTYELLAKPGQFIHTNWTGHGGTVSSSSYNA
Mitogen-activated protein kinase 7 (Homo sapiens), sequence (Q13164 whole entry, looked up, the tested form may be a part): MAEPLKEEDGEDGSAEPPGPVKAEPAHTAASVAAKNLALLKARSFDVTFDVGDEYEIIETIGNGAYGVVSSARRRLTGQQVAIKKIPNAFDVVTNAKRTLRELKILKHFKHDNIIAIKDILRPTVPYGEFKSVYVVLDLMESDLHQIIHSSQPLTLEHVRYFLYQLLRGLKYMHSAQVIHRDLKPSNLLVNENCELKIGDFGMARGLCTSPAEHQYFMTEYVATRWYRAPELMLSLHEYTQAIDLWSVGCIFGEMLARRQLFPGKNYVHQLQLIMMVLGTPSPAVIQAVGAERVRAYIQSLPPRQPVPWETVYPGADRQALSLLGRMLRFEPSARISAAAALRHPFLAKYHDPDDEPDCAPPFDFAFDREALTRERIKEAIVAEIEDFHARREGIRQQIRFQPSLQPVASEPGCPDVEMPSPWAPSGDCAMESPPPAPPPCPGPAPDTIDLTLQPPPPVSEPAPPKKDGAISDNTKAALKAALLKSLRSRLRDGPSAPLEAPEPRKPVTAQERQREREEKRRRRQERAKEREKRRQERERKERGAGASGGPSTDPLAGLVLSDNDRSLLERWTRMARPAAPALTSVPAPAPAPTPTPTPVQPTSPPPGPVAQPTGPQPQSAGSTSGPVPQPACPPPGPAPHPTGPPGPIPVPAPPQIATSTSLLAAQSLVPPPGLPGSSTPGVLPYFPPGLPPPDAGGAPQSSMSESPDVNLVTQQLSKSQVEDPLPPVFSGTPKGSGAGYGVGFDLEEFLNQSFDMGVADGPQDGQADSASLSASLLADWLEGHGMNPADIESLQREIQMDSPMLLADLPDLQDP
NAD(+) hydrolase SARM1 (Homo sapiens), sequence (Q6SZW1 whole entry, looked up): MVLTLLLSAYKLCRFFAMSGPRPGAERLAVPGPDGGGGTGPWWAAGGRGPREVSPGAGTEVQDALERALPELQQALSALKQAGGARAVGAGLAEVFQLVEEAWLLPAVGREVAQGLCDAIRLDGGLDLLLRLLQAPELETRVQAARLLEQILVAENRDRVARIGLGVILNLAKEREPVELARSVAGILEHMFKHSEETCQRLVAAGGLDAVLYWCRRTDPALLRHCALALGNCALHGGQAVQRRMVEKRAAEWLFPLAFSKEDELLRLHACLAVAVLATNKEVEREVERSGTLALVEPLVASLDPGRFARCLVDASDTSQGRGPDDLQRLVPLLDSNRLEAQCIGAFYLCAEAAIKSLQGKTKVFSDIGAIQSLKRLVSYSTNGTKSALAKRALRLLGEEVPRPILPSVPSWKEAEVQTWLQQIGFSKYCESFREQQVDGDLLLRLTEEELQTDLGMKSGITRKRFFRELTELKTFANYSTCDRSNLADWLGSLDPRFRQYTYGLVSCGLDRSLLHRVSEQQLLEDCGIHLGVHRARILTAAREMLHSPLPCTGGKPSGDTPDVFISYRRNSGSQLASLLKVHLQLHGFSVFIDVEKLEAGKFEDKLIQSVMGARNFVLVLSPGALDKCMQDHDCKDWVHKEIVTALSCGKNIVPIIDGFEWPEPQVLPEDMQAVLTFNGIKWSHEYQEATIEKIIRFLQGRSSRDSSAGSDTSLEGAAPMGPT
Calcium-activated potassium channel subunit alpha-1 (Homo sapiens) + Leucine-rich repeat-containing protein 26 (Homo sapiens), sequence (Q2I0M4 whole entry, looked up, the tested form may be a part, one chain of several): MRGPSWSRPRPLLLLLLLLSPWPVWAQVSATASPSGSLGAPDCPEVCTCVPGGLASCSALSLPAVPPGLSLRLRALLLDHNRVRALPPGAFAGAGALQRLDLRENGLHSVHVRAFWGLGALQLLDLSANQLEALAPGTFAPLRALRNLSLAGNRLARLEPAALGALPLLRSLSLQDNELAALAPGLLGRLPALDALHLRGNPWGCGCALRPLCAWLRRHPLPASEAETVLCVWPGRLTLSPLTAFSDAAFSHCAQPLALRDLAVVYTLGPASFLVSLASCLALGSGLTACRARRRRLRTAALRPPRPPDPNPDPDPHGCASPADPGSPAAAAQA

Cc1cccc(Nc2ccncc2S(=O)(=O)NC(=O)NC(C)C)c1
9180 and 10600: cell count [13, 24]
inactive: inhibition [1] -1.19% | inhibition [2] -0.1% | fluorescence ratio [3] 1.02 | nuclear beta-catenin stimulation ([4]; at 10 µM) -1.1% | insulin secretion stimulation [5] 5% | viability decrease [6] -8.2% | tube area decrease [7] -9.9% | GLP1 secretion stimulation [8] -2% | inhibition of viability [9] -1.7% | viability decrease (inhibition) [10] -0.7% | viability decrease (inhibition) [11] -9.6% | inhibition [12] -8.28% | fold change [13, 21] 0.955 and 0.95 | z-score [14, 25] -0.921 | remaining NAD [15] 10 nM | log fold change Tl+ flux [16] 0.0355 | log fold change Tl+ flux [17] -0.0041 | log fold change Tl+ flux [18] -0.0447
8770 and 10100: cell count [13, 23]
0.599 and 1.15: fold change [13, 22]
-0.1%: nuclear beta-catenin stimulation ([4]; stimulation, at 2 µM)
-0.333: z-score [14, 26]

CC(C)(C)NC[C@H](O)COc1nsnc1N1CCOCC1
0.265 and 0.0861: z-score [14, 26]
0.4%: nuclear beta-catenin stimulation ([4]; stimulation, at 2 µM)
inactive: inhibition [1] 0.45% | inhibition [2] 2.57% | fluorescence ratio [3] 0.98 | nuclear beta-catenin stimulation ([4]; at 10 µM) 2.1% | insulin secretion stimulation [5] 3.2% | viability decrease [6] 6.4% | tube area decrease [7] -8.3% | GLP1 secretion stimulation [8] 1.7% | inhibition of viability [9] -6.3% | viability decrease (inhibition) [10] -4.9% | viability decrease (inhibition) [11] -2.7% | inhibition [12] -2.5% | z-score [14, 25] 0.744 and 0.988 | remaining NAD [15] 10 nM | luciferase signal [19] 32 AU | log fold change Tl+ flux [16] 0.0205 | log fold change Tl+ flux [17] 0.019 | log fold change Tl+ flux [18] 0.00124

Cc1ccc(O)c([C@H](CCN(C(C)C)C(C)C)c2ccccc2)c1
inactive: inhibition [1] -4.36% | inhibition [2] 1.44% | fluorescence ratio [3] 0.97 | nuclear beta-catenin stimulation ([4]; at 10 µM) 0.8% | viability decrease [6] 35.6% | tube area decrease [7] -14% | GLP1 secretion stimulation [8] 8.3% | inhibition of viability [9] 44.4% | viability decrease (inhibition) [11] -2.4% | inhibition [12] -2.71% | z-score [14, 25] -0.175 | luciferase signal [19] 64 AU | log fold change Tl+ flux [17] 0.0454 | log fold change Tl+ flux [18] 0.0595
active: insulin secretion stimulation [5] 30.8% | viability decrease (inhibition) [10] 69.7% | log fold change Tl+ flux [16] 0.149
3.5%: nuclear beta-catenin stimulation ([4]; stimulation, at 2 µM)
0.484: z-score [14, 26]

C[C@]12CCC(=O)C=C1CC[C@@H]1[C@@H]2C(=O)C[C@@]2(C)[C@H]1CC[C@]2(O)C(=O)CO
1.3%: nuclear beta-catenin stimulation ([4]; stimulation, at 2 µM)
2.11 and 1.06: fold change [13, 22]
-0.104: z-score [14, 26]
8880 and 10200: cell count [13, 24]
8700 and 9320: cell count [13, 23]
inactive: inhibition [1] -1.97% | inhibition [2] 2.76% | fluorescence ratio [3] 0.97 | nuclear beta-catenin stimulation ([4]; at 10 µM) -0.9% | insulin secretion stimulation [5] -3.1% | viability decrease [6] -9.9% | tube area decrease [7] 4.3% | GLP1 secretion stimulation [8] -2.4% | inhibition of viability [9] 4.4% | viability decrease (inhibition) [10] 6.5% | viability decrease (inhibition) [11] -2.6% | inhibition [12] 4.09% | fold change [13, 21] 0.98 and 0.917 | z-score [14, 25] 1.14 | remaining NAD [15] 10 nM | luciferase signal [19] 36 AU | log fold change Tl+ flux [16] 0.0198 | log fold change Tl+ flux [17] 0.0238 | log fold change Tl+ flux [18] 0.0148

CN(C)CC/C=C1\c2ccccc2COc2ccccc21
active: viability decrease (inhibition) [10] 54.8% | log fold change Tl+ flux [17] 0.0812
inactive: inhibition [1] -1.36% | inhibition [2] 4.1% | fluorescence ratio [3] 0.9 | nuclear beta-catenin stimulation ([4]; at 10 µM) -0.4% | insulin secretion stimulation [5] -0.9% | viability decrease [6] -44.3% | tube area decrease [7] -0.9% | GLP1 secretion stimulation [8] 5.2% | inhibition of viability [9] 12% | viability decrease (inhibition) [11] -3.7% | inhibition [12] 2.99% | fold change [13, 21] 0.953 and 0.908 and 0.946 | z-score [14, 25] 0.295 | remaining NAD [15] 10 nM | luciferase signal [19] 96 AU | log fold change Tl+ flux [16] 0.0501 | log fold change Tl+ flux [18] 0.0287
9160 and 8980 and 8750: cell count [13, 23]
0.3%: nuclear beta-catenin stimulation ([4]; stimulation, at 2 µM)
1.39 and 2.7 and 1.08: fold change [13, 22]
0.581: z-score [14, 26]
9610 and 9880 and 9250: cell count [13, 24]

c1ccc(-c2ccc(C(c3ccccc3)n3ccnc3)cc2)cc1 (stereo unspecified)
inactive: inhibition [1] 12.3% | inhibition [2] 8.37% | fluorescence ratio [3] 1.04 | nuclear beta-catenin stimulation ([4]; at 10 µM) -0.1% | insulin secretion stimulation [5] 0.3% | tube area decrease [7] 23.9% | GLP1 secretion stimulation [8] 8.2% | inhibition [12] 12.4% | red/green cell ratio (normalised) [20] 1.06 | z-score [14, 25] -0.456 and -0.0732 and 0.0643 | remaining NAD [15] 10 nM | luciferase signal [19] 56 AU | log fold change Tl+ flux [16] -0.00418 | log fold change Tl+ flux [17] 0.0145 | log fold change Tl+ flux [18] 0.0139
active: viability decrease [6] 99.7% | inhibition of viability [9] 101% | viability decrease (inhibition) [10] 141% | viability decrease (inhibition) [11] 104%
0.98: normalised cell number [20, 27]
-0.196 and 0.568 and 0.472: z-score [14, 26]
1.04: normalised cell number [20, 28]
0.5%: nuclear beta-catenin stimulation ([4]; stimulation, at 2 µM)

COc1cc(NC(C)CCCN)c2ncccc2c1 (stereo unspecified)
0.94: normalised cell number [20, 27]
active: viability decrease [6] 102% | inhibition of viability [9] 97.2% | viability decrease (inhibition) [10] 71.5% | log fold change Tl+ flux [17] -0.141
1.8%: nuclear beta-catenin stimulation ([4]; stimulation, at 2 µM)
-0.221 and -0.189 and 1.47: z-score [14, 26]
1.34: normalised cell number [20, 28]
inactive: inhibition [1] -5% | inhibition [2] 0.29% | fluorescence ratio [3] 0.86 | nuclear beta-catenin stimulation ([4]; at 10 µM) 1.4% | insulin secretion stimulation [5] 0.4% | tube area decrease [7] 11.2% | GLP1 secretion stimulation [8] 2.7% | viability decrease (inhibition) [11] 47.3% | inhibition [12] -0.957% | red/green cell ratio (normalised) [20] 1.43 | z-score [14, 25] -0.353 and -0.329 and 0.456 | remaining NAD [15] 10 nM | luciferase signal [19] 32 AU | log fold change Tl+ flux [16] -0.0858 | log fold change Tl+ flux [18] -0.0425
